Several values for one entry are separate records, joined by “and”; a condition that tells them apart may be missing. Equal entries are not always repeated. This is part of a sample that, as a whole, favours compounds with a hit. Of some 79,000 tested, about 15% had one in any assay. More than one record can exist for a structure, and the calls need not agree. Activity calls are given as the source filed them. Rule as the data show it: active = growth inhibition above about 70%; inactive = the rest. *1 amine or outer side, *2 acyl side, *3 side chain or, on linkers, in order; H or OH if unused. Where a SMILES comes first, the peptide text is derived from it. [ ]: non-standard residue; d: D form. X2 = CC[C@H](C)[C@H](OC(=O)[C@@H](C)[C@@H](CC)N[*:1])C(=O)[*:2]; X3 = C[C@H](N[*:1])C(=O)C(C)(C)C(=O)[*:2]; NMeY = CN[C@@H](Cc1ccc(O)cc1)C(=O)O; NMeL = CN[C@@H](CC(C)C)C(=O)O; NMeV = CN[C@H](C(=O)O)C(C)C
Tests used:
[1] = NCI Yeast Anticancer Drug Screen. Data for the rad50 strain (AID 155);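 also: 0% = growth of vehicle-only cultures of the same strain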; conditions: S. cerevisiae rad50 strain growth inhibition, stronger effect = higher value
Method in brief: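 Cells are treated with compound, grown, and their growth is then scored against vehicle-only cultures of the same repair-deficient yeast strain.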

[2] = NCI Yeast Anticancer Drug Screen. Data for the mec2-1 strain (AID 157); conditions: S. cerevisiae mec2-1 strain, stronger effect = higher value
Method in brief: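 Using mec2-1 yeast: add compound, measure growth, express inhibition versus vehicle-treated cultures.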

[3] = NCI Yeast Anticancer Drug Screen. Data for the sgs1 mgt1 strain (AID 161);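 also: 0% = growth of cultures given vehicle only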; conditions: S. cerevisiae sgs1 mgt1 strain, stronger effect = higher value
Method in brief: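 This yeast growth screen uses a strain with defined DNA-repair lesions; compound-treated growth is compared with vehicle-treated growth.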

[4] = NCI Yeast Anticancer Drug Screen. Data for the cln2 rad14 strain (AID 165);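 also: 0% = growth equal to vehicle treated cultures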; conditions: S. cerevisiae cln2 rad14 strain, stronger effect = higher value
Method in brief: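 Yeast strain cln2 rad14, bearing defects in cell cycle control and DNA repair, serves as the test system; values reflect growth inhibition compared with vehicle.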

[5] = NCI Yeast Anticancer Drug Screen. Data for the bub3 strain (AID 167); conditions: S. cerevisiae bub3 mutant strain, stronger effect = higher value
Method in brief: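 Part of a panel of yeast mutants defective in DNA damage repair or cell cycle regulation. Each strain is grown with compound, and inhibition is calculated relative to solvent-treated cultures.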

[6] = NCI Yeast Anticancer Drug Screen. Data for the mlh1 rad18 strain (AID 175); conditions: S. cerevisiae mlh1 rad18 strain growth inhibition, stronger effect = higher value
Method in brief: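 Steps: expose repair-defective yeast to compound; measure growth; express inhibition against vehicle-treated controls.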

[7] = at 5.0 µM (retest, dose inferred, filed as 0.5)
[8] = at 50.0 µM (retest, dose inferred, filed as 5.0)

Measured: growth inhibition

CC1(C)OC2OC3C(CN(CCCl)Cc4ccccc4)OC(c4ccccc4)OC3C2O1 (configuration not stated)
inactive: [1]; [7] 5% | [1]; [8] 18% | [1]; at 50.0 µM 5.3% | [2]; [7] -26% | [2]; [8] -4% | [2]; at 50.0 µM 8.75% | [3]; [7] -10% | [3]; [8] 31% | [3]; at 50.0 µM -0.9% | [4]; [7] -2% | [4]; [8] -1% | [4]; at 50.0 µM 33.8% | [5]; [7] 0% | [5]; [8] 23% | [5]; at 50.0 µM -2.9% | [6]; [7] -23% | [6]; [8] 49% | [6]; at 50.0 µM 14.2%

CCC[CH2][Sn]([N]=C=S)([N]=C=S)[N]=C=S.O=P(c1ccccc1)(c1ccccc1)c1ccccc1.O=P(c1ccccc1)(c1ccccc1)c1ccccc1
inactive: [1]; [7] -5% | [1]; [8] 27% | [1]; at 50.0 µM 50.3% | [2]; [7] -4% | [2]; [8] 15% | [2]; at 50.0 µM 61.2% | [3]; [7] -4% | [3]; [8] 46% | [4]; [7] -2% | [4]; [8] 10% | [4]; at 50.0 µM 23.1% | [5]; [7] -4% | [5]; [8] 33% | [5]; at 50.0 µM 46.2% | [6]; [7] -4% | [6]; [8] 44%
active: [3]; at 50.0 µM 83.2% | [6]; at 50.0 µM 75.3%

NC(=O)/C=C/C(=O)O (tested in a mixture with another compound)
active: [5]; at 50.0 µM 95.7%
inactive: [1]; [7] 0% | [1]; [8] 1% | [1]; at 50.0 µM -5.5% | [2]; [7] 2% | [2]; [8] -1% | [2]; at 50.0 µM 66.5% | [3]; [7] 0% | [3]; [8] 3% | [3]; at 50.0 µM 7.2% | [4]; [7] 1% | [4]; [8] 1% | [4]; at 50.0 µM 23.1% | [5]; [7] -7% | [5]; [8] -4% | [6]; [7] -1% | [6]; [8] 2% | [6]; at 50.0 µM 17.5%

CCOC(=O)/C(=C\c1ccc(C(=O)OC)cc1)[Se]c1ccccc1
active: [1]; at 50.0 µM 74%
inactive: [1]; [7] 13% | [1]; [8] 54% | [2]; [7] 6% | [2]; [8] 26% | [2]; at 50.0 µM 40.8% | [3]; [7] -3% | [3]; [8] 53% | [3]; at 50.0 µM 64.3% | [4]; [7] 3% | [4]; [8] 44% | [4]; at 50.0 µM 51.7% | [5]; [7] 18% | [5]; [8] 53% | [5]; at 50.0 µM 38.4% | [6]; [7] -11% | [6]; [8] 64% | [6]; at 50.0 µM 58.8%

CC[C@H](C)[C@@H]1OC(=O)[C@@H](C)[C@@H](CC)NC(=O)[C@H](C)NC(=O)C(C)(C)C(=O)[C@H](C)NC(=O)[C@H](Cc2ccc(OC)cc2)N(C)C(=O)[C@H](C(C)C)N(C)C(=O)CNC(=O)[C@H](CC(C)C)N(C)C(=O)CNC1=O (cyclo(A[X2]G[NMeL]G[NMeV][NMeY](Me)[X3]))
active: [1]; [7] 99% | [1]; [8] 99% | [1]; at 50.0 µM 92% | [2]; [7] 99% | [2]; [8] 99% | [2]; at 50.0 µM 94% | [3]; [7] 99% | [3]; [8] 99% | [3]; at 50.0 µM 93% | [4]; [7] 98% | [4]; [8] 98% | [4]; at 50.0 µM 91% | [5]; [7] 99% | [5]; [8] 98% | [5]; at 50.0 µM 92.7% | [6]; [7] 96% | [6]; [8] 97% | [6]; at 50.0 µM 90.2%

CCCCCCCCCCCCCCCC[N+](C)(C)CCBr
active: [1]; [7] 99% | [1]; [8] 98% | [1]; at 50.0 µM 89.2% and 98.8% | [2]; [7] 99% | [2]; [8] 99% | [2]; at 50.0 µM 92.5% and 99.2% | [3]; [7] 99% | [3]; [8] 99% | [3]; at 50.0 µM 87.2% and 99.3% | [4]; [7] 99% | [4]; [8] 99% | [4]; at 50.0 µM 89.2% and 99.2% | [5]; [7] 99% | [5]; [8] 99% | [5]; at 50.0 µM 82.3% and 99.1% | [6]; [7] 98% | [6]; [8] 98% | [6]; at 50.0 µM 92.3% and 99.2%

CCCCN(C)CC(C(C)=O)C(c1ccccc1)c1c(O)c2ccccc2oc1=O (configuration not stated)
active: [1]; at 50.0 µM 80.4% | [2]; at 50.0 µM 78.4% | [3]; at 50.0 µM 82.3% | [4]; at 50.0 µM 80.2% | [5]; at 50.0 µM 81.5% | [6]; at 50.0 µM 85.8%
inactive: [1]; [7] 32% | [1]; [8] 32% | [2]; [7] 18% | [2]; [8] 18% | [3]; [7] 11% | [3]; [8] 11% | [4]; [7] 6% | [4]; [8] 6% | [5]; [7] 15% | [5]; [8] 15% | [6]; [7] 22% | [6]; [8] 22%

[Se]C(=NCc1ccccc1)NCc1ccccc1
active: [1]; at 50.0 µM 93.3%
inactive: [1]; [7] 29% | [1]; [8] 61% | [2]; [7] 4% | [2]; [8] 15% | [2]; at 50.0 µM 6.1% | [3]; [7] 2% | [3]; [8] 19% | [3]; at 50.0 µM 19.2% | [4]; [7] -1% | [4]; [8] -7% | [4]; at 50.0 µM -102% | [5]; [7] 3% | [5]; [8] 18% | [5]; at 50.0 µM 46.2% | [6]; [7] 8% | [6]; [8] 29% | [6]; at 50.0 µM 52.4%

Brc1ccc(N2C[N+](c3ccc(Br)cc3)=NC(c3ccccc3)=N2)cc1
active: [1]; [8] 94% | [2]; [8] 96% | [3]; [8] 92% | [4]; [8] 98% | [5]; [8] 99% | [6]; [8] 97%
97.8% (active) and -1.3% (inactive): [2]; at 50.0 µM
98.5% (active) and 10.9% (inactive): [3]; at 50.0 µM
98.5% (active) and -3.05% (inactive): [5]; at 50.0 µM
98.5% (active) and 10.1% (inactive): [4]; at 50.0 µM
98.3% (active) and 13.1% (inactive): [6]; at 50.0 µM
inactive: [1]; [7] 23% | [2]; [7] -2% | [3]; [7] 6% | [4]; [7] 16% | [5]; [7] 2% | [6]; [7] 9%
97.5% (active) and 18.3% (inactive): [1]; at 50.0 µM
